Experimental data published in PubChem BioAssay AID1159580 (chemical genetic matrix, 2015).
Out of some 5,500 compounds screened, about 2,000 (36%) were called active. Inconclusive results (about 18%) are left out. Rule as the data show it: active = normalized growth mostly below about 0.91 (no sharp cut-off); inconclusive = no clear call, values can overlap the other calls; inactive = mostly above about 0.92. The list shows a part of the results.

Assay: chemical genetic growth profiling, strain panel (AID 1159580);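 also: tested at 20 µM; growth read once vehicle control cultures reached saturation at 30 °C; 1 = growth at the plate median or of vehicle wells; lower values mean less growth of the strain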
Details: growth OD
[1] = S. cerevisiae deletion strains, locus YDR150W, strain NUM1, stronger effect = lower value
[2] = S. cerevisiae deletion strains, locus YGR078C, strain PAC10, stronger effect = lower value
[3] = S. cerevisiae deletion strains, locus YMR307W, strain GAS1, stronger effect = lower value
[4] = S. cerevisiae deletion strains, locus YNL153C, strain GIM3, stronger effect = lower value
[5] = S. cerevisiae deletion strains, locus YNL322C, strain KRE1, stronger effect = lower value

Measured: normalized growth

O=C(O)CCC(=O)N1CCCC1C(=O)O (stereo not given)
inactive: S. cerevisiae deletion strains, locus YAL040C, strain CLN3, stronger effect = lower value 1.03 | S. cerevisiae deletion strains, locus YCL061C, strain MRC1 (second series), stronger effect = lower value 1 | [1] 0.998 | S. cerevisiae deletion strains, locus YDR363W, strain ESC2, stronger effect = lower value 1.02 | S. cerevisiae deletion strains, locus YER002W, strain NOP16, stronger effect = lower value 1.01 | [2] 0.979 | S. cerevisiae deletion strains, locus YJR075W, strain HOC1, stronger effect = lower value 1.03 | S. cerevisiae deletion strains, locus YMR263W, strain SAP30, stronger effect = lower value 1.01 | [3] 0.972 | S. cerevisiae deletion strains, locus YNL128W, strain TEP1, stronger effect = lower value 0.999 | [4] 1.24 | S. cerevisiae deletion strains, locus YNL175C, strain NOP13, stronger effect = lower value 0.991 | S. cerevisiae deletion strains, locus YNL197C, strain WHI3, stronger effect = lower value 0.993 | S. cerevisiae deletion strains, locus YNL224C, strain SQS1, stronger effect = lower value 0.992 | [5] 1.02 | S. cerevisiae deletion strains, locus YOR083W, strain WHI5 (second series), stronger effect = lower value 0.989

O=C(O)c1cc(O)ccc1O
inactive: S. cerevisiae deletion strains, locus YAL013W, strain DEP1, stronger effect = lower value 0.986 | S. cerevisiae deletion strains, locus YBR021W, strain FUR4, stronger effect = lower value 0.948 | S. cerevisiae deletion strains, locus YBR229C, strain ROT2, stronger effect = lower value 0.992 | S. cerevisiae deletion strains, locus YCL029C, strain bik1, stronger effect = lower value 0.994 | S. cerevisiae deletion strains, locus YDL035C, strain GPR1, stronger effect = lower value 0.995 | S. cerevisiae deletion strains, locus YDL074C, strain BRE1, stronger effect = lower value 0.978 | S. cerevisiae deletion strains, locus YDL101C, strain DUN1, stronger effect = lower value 0.999 | S. cerevisiae deletion strains, locus YDL185W, strain tfp1, stronger effect = lower value 1 | S. cerevisiae deletion strains, locus YDL192W, strain arf1, stronger effect = lower value 0.993 | S. cerevisiae deletion strains, locus YDR101C, strain arx1, stronger effect = lower value 0.965 | [1] 0.993 | S. cerevisiae deletion strains, locus YDR162C, strain NBP2, stronger effect = lower value 1.01 | S. cerevisiae deletion strains, locus YDR318W, strain mcm21, stronger effect = lower value 1.01 | S. cerevisiae deletion strains, locus YDR388W, stronger effect = lower value 0.989 | S. cerevisiae deletion strains, locus YDR502C, strain sam2, stronger effect = lower value 0.989 | S. cerevisiae deletion strains, locus YEL061C, strain CIN8, stronger effect = lower value 0.998 | S. cerevisiae deletion strains, locus YER110C, stronger effect = lower value 0.981 | S. cerevisiae deletion strains, locus YER155C, strain BEM2, stronger effect = lower value 0.996 | S. cerevisiae deletion strains, locus YER167W, strain BCK2, stronger effect = lower value 0.988 | S. cerevisiae deletion strains, locus YGL078C, strain dbp3, stronger effect = lower value 0.988 | S. cerevisiae deletion strains, locus YGL086W, strain mad1, stronger effect = lower value 0.975 | S. cerevisiae deletion strains, locus YGL248W, strain PDE1, stronger effect = lower value 1.02 | [2] 1.02 | S. cerevisiae deletion strains, locus YGR135W, strain pre9, stronger effect = lower value 1.01 | S. cerevisiae deletion strains, locus YGR252W, strain gcn5, stronger effect = lower value 1.12 | S. cerevisiae deletion strains, locus YHR030C, strain SLT2, stronger effect = lower value 0.989 | S. cerevisiae deletion strains, locus YHR079C, strain IRE1 (second series), stronger effect = lower value 0.986 | S. cerevisiae deletion strains, locus YHR094C, strain hxt1, stronger effect = lower value 0.99 | S. cerevisiae deletion strains, locus YHR129C, strain ARP1, stronger effect = lower value 0.994 | S. cerevisiae deletion strains, locus YHR200W, strain rpn10, stronger effect = lower value 0.989 | S. cerevisiae deletion strains, locus YIL066C, strain RNR3, stronger effect = lower value 0.985 | S. cerevisiae deletion strains, locus YIL073C, strain SPO22, stronger effect = lower value 0.976 | S. cerevisiae deletion strains, locus YIL125W, strain kgd1, stronger effect = lower value 0.987 | S. cerevisiae deletion strains, locus YIR030C, strain dcg1, stronger effect = lower value 1 | S. cerevisiae deletion strains, locus YJL095W, strain BCK1, stronger effect = lower value 1.03 | S. cerevisiae deletion strains, locus YJL134W, strain LCB3, stronger effect = lower value 0.984 | S. cerevisiae deletion strains, locus YJL168C, strain set2, stronger effect = lower value 0.998 | S. cerevisiae deletion strains, locus YJL187C, strain SWE1 (second series), stronger effect = lower value 1.01 | S. cerevisiae deletion strains, locus YJR043C, strain POL32, stronger effect = lower value 1.01 | S. cerevisiae deletion strains, locus YKL009W, strain mrt4, stronger effect = lower value 0.964 | S. cerevisiae deletion strains, locus YKL068W, stronger effect = lower value 0.992 | S. cerevisiae deletion strains, locus YKL085W, strain MDH1 (second series), stronger effect = lower value 1 | S. cerevisiae deletion strains, locus YKL085W, strain MDH1, stronger effect = lower value 1 | S. cerevisiae deletion strains, locus YKL190W, strain CNB1, stronger effect = lower value 0.997 | S. cerevisiae deletion strains, locus YKR001C, strain vps1, stronger effect = lower value 0.985 | S. cerevisiae deletion strains, locus YLR039C, strain RIC1, stronger effect = lower value 1.05 | S. cerevisiae deletion strains, locus YLR058C, strain SHM2, stronger effect = lower value 1 | S. cerevisiae deletion strains, locus YLR102C, strain apc9, stronger effect = lower value 0.987 | S. cerevisiae deletion strains, locus YLR262C, strain YPT6, stronger effect = lower value 1.05 | S. cerevisiae deletion strains, locus YLR268W, strain sec22, stronger effect = lower value 0.986 | S. cerevisiae deletion strains, locus YLR330W, strain CHS5, stronger effect = lower value 0.991 | S. cerevisiae deletion strains, locus YLR342W, strain FKS1 (second series), stronger effect = lower value 0.95 | S. cerevisiae deletion strains, locus YLR371W, strain rom2, stronger effect = lower value 0.989 | S. cerevisiae deletion strains, locus YLR418C, strain cdc73, stronger effect = lower value 1.05 | S. cerevisiae deletion strains, locus YML016C, strain PPZ1, stronger effect = lower value 0.995 | S. cerevisiae deletion strains, locus YML032C, strain rad52, stronger effect = lower value 1.01 | S. cerevisiae deletion strains, locus YML124C, strain tub3, stronger effect = lower value 1 | S. cerevisiae deletion strains, locus YMR078C, strain ctf18, stronger effect = lower value 0.992 | S. cerevisiae deletion strains, locus YMR223W, strain ubp8, stronger effect = lower value 1.04 | [3] 1.07 | S. cerevisiae deletion strains, locus YNL067W, strain RPL9B, stronger effect = lower value 1.01 | [4] 1.02 | S. cerevisiae deletion strains, locus YNL233W, strain BNI4, stronger effect = lower value 1 | S. cerevisiae deletion strains, locus YNL250W, strain rad50, stronger effect = lower value 0.976 | S. cerevisiae deletion strains, locus YNL271C, strain bni1, stronger effect = lower value 0.994 | S. cerevisiae deletion strains, locus YNL298W, strain CLA4, stronger effect = lower value 0.994 | S. cerevisiae deletion strains, locus YNL307C, strain MCK1, stronger effect = lower value 0.98 | [5] 1 | S. cerevisiae deletion strains, locus YNR052C, strain pop2, stronger effect = lower value 1 | S. cerevisiae deletion strains, locus YOL012C, strain htz1 1.12 | S. cerevisiae deletion strains, locus YOL147C, strain pex11, stronger effect = lower value 0.99 | S. cerevisiae deletion strains, locus YOR061W, strain CKA2, stronger effect = lower value 0.996 | S. cerevisiae deletion strains, locus YOR069W, strain VPS5, stronger effect = lower value 0.987 | S. cerevisiae deletion strains, locus YOR136W, strain idh2, stronger effect = lower value 0.995 | S. cerevisiae deletion strains, locus YOR144C, strain elg1, stronger effect = lower value 0.989 | S. cerevisiae deletion strains, locus YOR184W, strain ser1, stronger effect = lower value 1 | S. cerevisiae deletion strains, locus YOR316C, strain cot1, stronger effect = lower value 0.985 | S. cerevisiae deletion strains, locus YPL241C, strain CIN2, stronger effect = lower value 1 | S. cerevisiae deletion strains, locus YPR119W, strain clb2, stronger effect = lower value 0.994 | S. cerevisiae deletion strains, locus YPR141C, strain kar3, stronger effect = lower value 0.981 | S. cerevisiae deletion strains, locus YPR163C, strain tif3, stronger effect = lower value 0.999 | S. cerevisiae deletion strains, locus YPR167C, strain met16, stronger effect = lower value 1.01 | S. cerevisiae deletion strains, strain wtn01, stronger effect = lower value 0.943 | S. cerevisiae strains, strain wild type, stronger effect = lower value 0.994
